According to the supplement of paper PMC10849652:
The full data set covers some 7,900 targets. This sample favours those with a hit. About 0.6% of all pairs of compound and target were hits.

Legend:
Assay in all cases: log2 fold change, soluble protein after heating vs DMSO (PISA); higher = thermal stabilisation; K562 cells, 10 uM, 30 min; active = over 0.2 and 3.5 SD of the protein, either way, in both replicates (recomputed)
[1] = compound: Cc1ccc(NC(=O)c2ccc(CN3CC[C@H](N(C)C)C3)c(C(F)(F)F)c2)cc1Nc1nccc(-c2cncnc2)n1 [bafetinib]
Outline: (§1)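 Values are thermal stability changes relative to control samples and are taken from duplicates. They are stated as log2 fold changes. Before quantification by TMTpro 16plex LC-MS/MS with equalised channel sums, K562 cells at 2×10^6 cells/mL were treated with 10 μM compound for 30 min, heated in aliquots for 3 min across 48°C-58°C, pooled, extracted in PBS with 0.5% NP-40 at 4°C, and centrifuged at 21,000xg for 90 min to give the soluble supernatant.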

[2] = compound: Cc1cccc(CC(=O)N2CCc3c2ccc(-c2cn(C)c4ncnc(N)c24)c3F)n1
Outline: as §1

[3] = compound: Cc1cn(-c2cc(NC(=O)c3ccc(C)c(Nc4nccc(-c5cccnc5)n4)c3)cc(C(F)(F)F)c2)cn1 [nilotinib]
Outline: as §1

[4] = compound: Cc1nc(Nc2n[nH]c3c2CN(C(=O)N[C@H](CN(C)C)c2ccccc2)C3(C)C)c2sccc2n1
Outline: as §1

[5] = compound: Cc1nc(Nc2ncc(C(=O)Nc3c(C)cccc3Cl)s2)cc(N2CCN(CCO)CC2)n1 [dasatinib]
Outline: as §1

[6] = compound: Cc1ncc(-c2ccnc(Nc3ccc(S(C)(=O)=O)cc3)n2)n1C(C)C
Outline: as §1

[7] = compound: Cn1cc(-c2ccc3c(c2)CCN3C(=O)Cc2cccc(C(F)(F)F)c2)c2c(N)ncnc21
Outline: as §1

[8] = compound: Cn1cc(-c2ccc3nnc(C(F)(F)c4ccc5ncccc5c4)n3n2)cn1
Outline: as §1

[9] = compound: Cn1cncc1[C@@](N)(c1ccc(Cl)cc1)c1ccc2c(c1)c(-c1cccc(Cl)c1)cc(=O)n2C [tipifarnib]
Outline: as §1

[10] = compound: FC(F)(F)c1ccc(/C=C/c2nc(COc3ccc(CCCCn4ccnn4)cc3)co2)cc1 [mubritinib]
Outline: as §1

[11] = compound: NC(=O)Nc1cc(-c2cccc(F)c2)sc1C(=O)N[C@H]1CCCNC1
Outline: as §1

[12] = compound: NC(=O)c1cnc(N[C@@H]2CCCC[C@@H]2N)nc1Nc1cccc(-n2nccn2)c1
Outline: as §1

[13] = compound: NC1(c2ccc(-c3nc4ccn5c(=O)[nH]nc5c4cc3-c3ccccc3)cc2)CCC1
Outline: as §1

[14] = compound: Nc1ccccc1NC(=O)c1ccc(CNC(=O)OCc2cccnc2)cc1 [entinostat]
Outline: as §1

[15] = compound: O=C(CCCCCCC(=O)Nc1ccccc1)NO [vorinostat]
Outline: as §1

[16] = compound: O=C(CCCCCCNC(=O)c1cnc(N(c2ccccc2)c2ccccc2Cl)nc1)NO [citarinostat]
Outline: as §1

[17] = compound: O=C(O)c1ccc2c(c1)nc(Nc1cccc(Cl)c1)c1ccncc12 [silmitasertib]
Outline: as §1

[18] = compound: O=C1NC(=O)C(c2cnc3ccccn23)=C1c1cn2c3c(cc(F)cc13)CN(C(=O)N1CCCCC1)CC2
Outline: as §1

[19] = compound: c1cc(OCCN2CCCCC2)cc(-c2n[nH]c3ccc(-c4nnc[nH]4)cc23)c1
Outline: as §1

[20] = compound: NCC(=O)Nc1ccc(-n2nc(C(F)(F)F)cc2-c2ccc3c(ccc4ccccc43)c2)cc1
Outline: as §1

Measured: log2 fold change

LRBA, A0A494BZW2
inactive: [1] -0.041 | [2] 0.044 | [3] 0.019 | [4] -0.016 | [5] -0.144 | [6] 0.053 | [7] -0.076 | [8] 0.123 | [9] -0.26 | [10] -0.03 | [11] 0.036 | [12] -0.031 | [13] -0.114 | [14] 0.232 | [15] -0.032 | [16] 0.03 | [17] 0.011 | [18] 0.063 | [19] 0.028

MBLAC1 (UniProt A4D2B0)
Sequence of UniProt A4D2B0 (A4D2B0 whole entry, looked up): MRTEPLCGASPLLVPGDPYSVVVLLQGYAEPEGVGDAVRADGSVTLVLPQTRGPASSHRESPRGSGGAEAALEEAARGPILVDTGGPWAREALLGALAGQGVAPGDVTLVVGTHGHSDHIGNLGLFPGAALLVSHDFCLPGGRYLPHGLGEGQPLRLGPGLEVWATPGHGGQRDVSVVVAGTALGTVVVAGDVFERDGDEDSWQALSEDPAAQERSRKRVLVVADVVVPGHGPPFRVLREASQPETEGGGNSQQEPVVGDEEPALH
inactive: [1] -0.017 | [2] 0.065 | [5] -0.129 | [7] 0.086 | [8] -0.125 | [9] 0.094 | [10] -0.045 | [12] -0.031 | [13] -0.179 | [20] 0.242 | [15] -0.021 | [16] 0.01 | [17] -0.082 | [19] -0.067

MAN2B2 (UniProt Q9Y2E5)
inactive: [1] -0.302 | [3] -0.171 | [4] 0.057 | [5] 0.013 | [6] -0.023 | [8] -0.088 | [9] 0.093 | [10] 0.147 | [11] 0.063 | [12] -0.099 | [13] -0.262 | [20] 0.089 | [14] -0.018 | [16] 0.089 | [17] -0.029 | [18] -0.058 | [19] -0.005

MASTL (UniProt Q96GX5)
inactive: [1] 0.143 | [3] 0.014 | [4] 0.002 | [5] -0.105 | [6] 0.021 | [7] -0.052 | [8] 0.276 | [10] -0.093 | [11] 0.123 | [12] -0.018 | [13] 0.144 | [20] -0.004 | [14] 0.053 | [16] -0.018 | [17] 0.123 | [18] 0.039 | [19] 0.002

IMMP1L (UniProt Q96LU5)
Sequence of UniProt Q96LU5 (Q96LU5 whole entry, looked up): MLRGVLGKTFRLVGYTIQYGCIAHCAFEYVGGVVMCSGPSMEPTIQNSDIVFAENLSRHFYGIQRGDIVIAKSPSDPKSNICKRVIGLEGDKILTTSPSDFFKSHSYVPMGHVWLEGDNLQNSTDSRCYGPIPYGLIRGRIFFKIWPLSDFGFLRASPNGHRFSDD
inactive: [1] -0.024 | [3] -0.044 | [4] 0.059 | [5] 0.098 | [6] 0.03 | [7] 0.068 | [8] 0.071 | [9] 0.02 | [10] 0.048 | [11] -0.062 | [12] -0.055 | [13] -0.103 | [20] -0.037 | [14] 0.005 | [16] 0.044 | [17] -0.132 | [18] -0.088 | [19] 0.017

LAMP2 isoform 2 (UniProt P13473)
inactive: [1] -0.014 | [2] -0.014 | [3] 0.018 | [4] -0.009 | [5] -0.047 | [6] 0 | [7] 0.005 | [9] 0.126 | [10] 0.003 | [12] -0.1 | [13] -0.321 | [20] -0.132 | [15] -0.113 | [16] 0.061 | [17] 0.003 | [18] 0.027 | [19] -0.275

IL27RA (UniProt Q6UWB1)
inactive: [1] -0.098 | [3] 0.086 | [4] -0.06 | [5] 0.055 | [6] -0.006 | [7] -0.039 | [8] -0.109 | [9] 0.159 | [10] 0.005 | [11] -0.077 | [12] -0.091 | [13] -0.116 | [20] -0.123 | [14] 0.016 | [16] 0.082 | [17] 0.009 | [18] 0.154 | [19] -0.172

MFSD11 (UniProt O43934)
inactive: [1] -0.047 | [2] -0.032 | [3] -0.038 | [4] 0.046 | [5] -0.004 | [6] -0.119 | [7] 0.17 | [9] -0.047 | [10] 0.063 | [11] 0.035 | [12] 0.038 | [13] -0.202 | [20] 0.002 | [14] -0.112 | [15] -0.028 | [16] -0.096 | [17] 0.044 | [18] -0.04 | [19] 0.063

IL10RB (UniProt Q08334)
inactive: [1] -0.079 | [2] -0.031 | [3] 0.026 | [4] 0.151 | [5] 0.068 | [6] 0.105 | [9] 0.126 | [11] -0.113 | [12] -0.121 | [20] -0.031 | [15] 0.109 | [16] 0.055 | [18] 0.062 | [19] -0.026
active: [14] -0.431

KXD1 (UniProt Q9BQD3)
inactive: [1] -0.131 | [2] 0.045 | [5] -0.082 | [7] 0.019 | [8] 0.085 | [9] 0.024 | [10] 0.052 | [12] -0.091 | [13] -0.237 | [20] -0.021 | [15] -0.046 | [16] 0.042 | [17] -0.113 | [18] 0.131 | [19] -0.055

MED12 isoform 2 (UniProt Q93074)
Sequence of UniProt Q93074 (Q93074 whole entry, looked up): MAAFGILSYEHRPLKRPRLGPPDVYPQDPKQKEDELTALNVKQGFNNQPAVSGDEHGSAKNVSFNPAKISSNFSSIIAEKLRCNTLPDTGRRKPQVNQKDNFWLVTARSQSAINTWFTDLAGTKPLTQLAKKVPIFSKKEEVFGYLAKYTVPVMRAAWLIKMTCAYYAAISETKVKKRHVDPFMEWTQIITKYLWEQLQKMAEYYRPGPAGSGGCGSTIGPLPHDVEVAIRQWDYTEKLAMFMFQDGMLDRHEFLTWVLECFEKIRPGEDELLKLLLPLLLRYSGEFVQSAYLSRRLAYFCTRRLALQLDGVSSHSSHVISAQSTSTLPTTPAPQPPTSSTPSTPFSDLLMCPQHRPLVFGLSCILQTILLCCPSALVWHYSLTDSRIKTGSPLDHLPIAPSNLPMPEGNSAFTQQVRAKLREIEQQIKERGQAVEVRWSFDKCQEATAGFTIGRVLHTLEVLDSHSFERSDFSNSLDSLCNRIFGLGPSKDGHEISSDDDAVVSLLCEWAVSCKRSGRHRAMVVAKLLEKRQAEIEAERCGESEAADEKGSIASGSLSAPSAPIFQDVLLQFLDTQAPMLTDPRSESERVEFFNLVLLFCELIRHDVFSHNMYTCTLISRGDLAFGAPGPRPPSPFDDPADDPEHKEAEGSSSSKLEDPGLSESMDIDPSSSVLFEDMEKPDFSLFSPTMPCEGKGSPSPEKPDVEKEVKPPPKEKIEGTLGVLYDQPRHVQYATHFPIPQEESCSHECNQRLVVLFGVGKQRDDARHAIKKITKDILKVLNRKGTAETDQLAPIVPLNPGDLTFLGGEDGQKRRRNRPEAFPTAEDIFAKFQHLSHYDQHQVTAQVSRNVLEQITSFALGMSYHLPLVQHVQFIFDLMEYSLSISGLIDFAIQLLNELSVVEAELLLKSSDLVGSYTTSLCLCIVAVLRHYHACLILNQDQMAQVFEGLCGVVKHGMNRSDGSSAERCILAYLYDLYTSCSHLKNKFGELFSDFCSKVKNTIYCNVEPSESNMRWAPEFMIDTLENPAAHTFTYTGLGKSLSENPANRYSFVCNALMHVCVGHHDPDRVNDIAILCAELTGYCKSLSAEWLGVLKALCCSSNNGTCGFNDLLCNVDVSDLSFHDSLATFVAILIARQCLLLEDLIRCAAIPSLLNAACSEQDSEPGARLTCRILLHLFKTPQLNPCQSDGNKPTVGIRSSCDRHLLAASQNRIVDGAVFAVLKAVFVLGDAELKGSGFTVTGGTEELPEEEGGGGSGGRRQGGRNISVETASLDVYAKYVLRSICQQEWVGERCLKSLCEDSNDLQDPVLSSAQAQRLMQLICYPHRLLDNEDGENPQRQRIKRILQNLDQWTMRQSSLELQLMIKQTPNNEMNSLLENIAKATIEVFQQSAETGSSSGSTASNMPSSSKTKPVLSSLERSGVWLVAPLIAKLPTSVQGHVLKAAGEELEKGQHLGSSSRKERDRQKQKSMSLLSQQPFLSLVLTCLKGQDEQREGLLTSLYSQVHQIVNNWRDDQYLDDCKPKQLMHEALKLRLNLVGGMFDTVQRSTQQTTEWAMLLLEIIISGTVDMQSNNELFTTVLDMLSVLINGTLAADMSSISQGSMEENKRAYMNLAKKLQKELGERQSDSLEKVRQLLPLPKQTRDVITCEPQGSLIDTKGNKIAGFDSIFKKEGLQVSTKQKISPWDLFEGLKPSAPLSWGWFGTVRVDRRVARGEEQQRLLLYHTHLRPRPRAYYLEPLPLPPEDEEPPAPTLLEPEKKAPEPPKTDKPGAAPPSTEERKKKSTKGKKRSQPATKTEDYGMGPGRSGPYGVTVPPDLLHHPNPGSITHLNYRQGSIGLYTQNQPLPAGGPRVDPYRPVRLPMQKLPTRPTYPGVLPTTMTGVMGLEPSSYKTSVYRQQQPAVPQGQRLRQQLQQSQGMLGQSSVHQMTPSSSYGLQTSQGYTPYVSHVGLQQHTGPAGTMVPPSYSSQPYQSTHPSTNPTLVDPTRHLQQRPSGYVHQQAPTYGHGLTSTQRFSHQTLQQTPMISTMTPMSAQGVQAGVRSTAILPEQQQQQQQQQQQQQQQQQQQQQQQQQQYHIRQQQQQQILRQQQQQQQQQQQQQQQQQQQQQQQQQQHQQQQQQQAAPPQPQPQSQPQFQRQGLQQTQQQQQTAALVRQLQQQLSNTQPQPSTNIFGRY
inactive: [1] -0.112 | [2] 0.044 | [3] -0.038 | [4] 0.068 | [5] -0.24 | [6] -0.058 | [8] 0.003 | [9] -0.071 | [10] -0.103 | [11] 0.022 | [12] -0.455 | [13] -0.191 | [14] 0.066 | [15] 0.22 | [16] 0.181 | [17] 0.016 | [18] -0.005 | [19] -0.311

MCOLN3 (UniProt Q8TDD5)
inactive: [1] -0.03 | [2] -0.183 | [3] -0.289 | [4] -0.113 | [6] 0.041 | [8] 0.079 | [9] 0.072 | [10] 0.05 | [13] -0.254 | [15] 0 | [16] 0.095 | [17] 0.083 | [19] 0.159

KCNK5 (UniProt O95279)
inactive: [1] -0.31 | [2] 0.025 | [5] -0.472 | [7] 0.139 | [9] -0.183 | [10] 0.076 | [11] -0.066 | [13] 0.16 | [14] 0.031 | [15] -0.102 | [16] 0.198 | [17] 0.093 | [18] 0.004 | [19] 0.005

MED22 (UniProt Q15528)
active: [19] 0.322
inactive: [1] -0.137 | [3] 0.019 | [4] -0.048 | [5] -0.009 | [6] -0.011 | [7] 0.102 | [8] 0.059 | [10] -0.043 | [11] 0.042 | [12] 0.029 | [13] 0.064 | [20] 0.023 | [14] 0.049 | [16] -0.243 | [17] -0.01 | [18] -0.074

MGRN1 isoform 2 (UniProt O60291)
Sequence of UniProt O60291 (O60291 whole entry, looked up): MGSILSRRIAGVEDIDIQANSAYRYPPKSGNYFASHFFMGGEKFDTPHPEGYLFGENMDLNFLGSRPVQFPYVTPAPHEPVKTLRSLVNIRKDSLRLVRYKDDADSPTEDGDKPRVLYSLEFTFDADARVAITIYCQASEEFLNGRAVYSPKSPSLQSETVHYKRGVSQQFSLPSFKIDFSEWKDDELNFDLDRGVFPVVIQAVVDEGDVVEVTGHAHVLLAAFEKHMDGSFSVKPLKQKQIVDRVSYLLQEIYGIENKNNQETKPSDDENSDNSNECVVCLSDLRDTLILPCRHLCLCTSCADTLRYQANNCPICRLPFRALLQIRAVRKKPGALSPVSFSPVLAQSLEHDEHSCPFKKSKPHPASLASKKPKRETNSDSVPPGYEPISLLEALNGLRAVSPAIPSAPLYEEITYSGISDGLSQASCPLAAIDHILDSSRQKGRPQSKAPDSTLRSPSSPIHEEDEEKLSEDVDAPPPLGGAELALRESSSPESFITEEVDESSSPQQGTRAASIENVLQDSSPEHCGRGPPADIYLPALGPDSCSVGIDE
inactive: [1] -0.07 | [2] -0.227 | [7] -0.149 | [8] 0.027 | [9] 0.2 | [12] 0.11 | [15] -0.024

LPGAT1 (UniProt Q92604)
Sequence of UniProt Q92604 (Q92604 whole entry, looked up): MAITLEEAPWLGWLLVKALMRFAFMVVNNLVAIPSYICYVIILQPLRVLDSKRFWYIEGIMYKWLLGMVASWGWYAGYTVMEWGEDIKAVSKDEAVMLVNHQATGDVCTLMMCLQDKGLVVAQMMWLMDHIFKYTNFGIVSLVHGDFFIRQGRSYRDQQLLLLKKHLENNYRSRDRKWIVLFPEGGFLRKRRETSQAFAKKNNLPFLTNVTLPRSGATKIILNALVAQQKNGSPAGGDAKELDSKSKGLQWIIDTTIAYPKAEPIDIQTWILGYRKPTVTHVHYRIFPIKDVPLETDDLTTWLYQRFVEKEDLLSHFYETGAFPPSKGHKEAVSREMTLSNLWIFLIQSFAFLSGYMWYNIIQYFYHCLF
inactive: [1] -0.086 | [3] -0.04 | [4] -0.128 | [5] 0.086 | [6] 0.048 | [7] 0.055 | [8] -0.082 | [9] 0.01 | [10] 0.067 | [11] 0.038 | [12] 0.048 | [13] -0.102 | [20] 0.063 | [14] -0.047 | [16] 0.157 | [17] -0.015 | [18] -0.015 | [19] -0.108

ITM2B (UniProt Q9Y287)
Sequence of UniProt Q9Y287 (Q9Y287 whole entry, looked up): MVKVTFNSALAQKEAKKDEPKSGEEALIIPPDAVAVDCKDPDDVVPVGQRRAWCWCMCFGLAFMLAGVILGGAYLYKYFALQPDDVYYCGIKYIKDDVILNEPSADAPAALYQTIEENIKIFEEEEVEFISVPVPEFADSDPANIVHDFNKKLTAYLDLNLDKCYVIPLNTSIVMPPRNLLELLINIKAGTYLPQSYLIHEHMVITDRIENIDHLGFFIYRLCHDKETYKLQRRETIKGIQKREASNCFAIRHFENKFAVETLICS
inactive: [1] -0.112 | [3] 0.006 | [4] -0.062 | [5] 0.006 | [6] 0.033 | [7] 0.035 | [8] -0.04 | [9] 0.006 | [10] 0.059 | [11] -0.036 | [12] 0.091 | [13] -0.144 | [20] 0.021 | [14] -0.083 | [16] -0.006 | [18] 0.109 | [19] -0.178
active: [17] 0.38

MCM10 (UniProt Q7L590)
Sequence of UniProt Q7L590 (Q7L590 whole entry, looked up): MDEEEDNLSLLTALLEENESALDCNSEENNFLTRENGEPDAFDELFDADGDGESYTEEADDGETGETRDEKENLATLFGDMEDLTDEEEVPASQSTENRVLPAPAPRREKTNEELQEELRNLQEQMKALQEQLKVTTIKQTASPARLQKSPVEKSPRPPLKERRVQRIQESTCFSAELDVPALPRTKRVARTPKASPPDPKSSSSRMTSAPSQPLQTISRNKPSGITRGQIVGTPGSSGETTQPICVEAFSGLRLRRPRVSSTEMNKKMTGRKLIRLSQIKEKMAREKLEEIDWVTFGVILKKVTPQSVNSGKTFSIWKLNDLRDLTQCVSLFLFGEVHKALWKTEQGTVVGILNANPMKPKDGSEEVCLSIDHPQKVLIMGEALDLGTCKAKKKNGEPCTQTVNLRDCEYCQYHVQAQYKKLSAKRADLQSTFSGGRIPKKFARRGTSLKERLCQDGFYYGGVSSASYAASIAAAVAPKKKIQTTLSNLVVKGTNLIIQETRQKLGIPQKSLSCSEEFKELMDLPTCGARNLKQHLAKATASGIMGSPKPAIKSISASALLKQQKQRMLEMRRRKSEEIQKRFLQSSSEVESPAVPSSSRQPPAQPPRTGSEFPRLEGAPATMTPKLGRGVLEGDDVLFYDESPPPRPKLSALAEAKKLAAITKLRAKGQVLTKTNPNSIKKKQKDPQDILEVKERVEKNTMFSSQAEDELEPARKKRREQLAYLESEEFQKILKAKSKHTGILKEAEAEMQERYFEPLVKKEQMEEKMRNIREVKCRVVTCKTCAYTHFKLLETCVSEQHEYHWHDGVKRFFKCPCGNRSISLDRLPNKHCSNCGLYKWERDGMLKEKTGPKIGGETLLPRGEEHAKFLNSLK
inactive: [1] 0.182 | [2] -0.044 | [3] 0.046 | [4] -0.001 | [6] -0.008 | [9] -0.155 | [10] 0.09 | [13] 0.002 | [20] -0.085 | [14] 0.224 | [15] 0.021 | [16] 0.143 | [17] -0.129 | [18] 0.134 | [19] 0.107
active: [11] 0.522

LGALS8 isoform 2 (UniProt O00214)
Sequence of UniProt O00214 (O00214 whole entry, looked up): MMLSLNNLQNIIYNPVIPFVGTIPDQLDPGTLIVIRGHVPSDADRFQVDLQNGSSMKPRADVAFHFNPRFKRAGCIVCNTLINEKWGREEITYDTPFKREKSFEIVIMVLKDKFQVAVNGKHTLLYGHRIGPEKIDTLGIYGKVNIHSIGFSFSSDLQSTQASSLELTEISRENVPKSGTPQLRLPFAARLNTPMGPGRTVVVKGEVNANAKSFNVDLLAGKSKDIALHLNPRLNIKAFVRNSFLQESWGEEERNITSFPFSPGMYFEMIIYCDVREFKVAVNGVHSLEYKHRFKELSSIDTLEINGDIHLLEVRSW
inactive: [1] 0.107 | [2] 0.079 | [5] 0.013 | [7] -0.253 | [10] -0.186 | [11] -0.053 | [12] -0.096 | [13] 0.179 | [20] 0.055 | [14] 0.091 | [15] 0.078 | [16] 0.051 | [17] 0.147 | [18] 0.121 | [19] -0.129
